According to PubChem BioAssay (Tox21):
Results filed as inconclusive are left out. Entries that show only a call come without a potency. Calls of active or inactive are those of the source. Unless noted, the call rests on the fitted dose curve; in most records, active means well fitted curve in the direction sought with a large enough effect in the repeat runs; inconclusive means weak or mixed curves; inactive means no such curve, though single readings can be large; an effect the other way counts as inactive or inconclusive.

Experiments:
[1] = qHTS assay to identify small molecule agonists of the estrogen related receptor (ERR) signaling pathway (AID 1224820)
Outline: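 Quantitative HTS of the LOPAC library used NTP ERR reporter cells treated 18 h at 37 C. Signal is luminescence after One-Glo addition and a 30 min room-temperature incubation.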

[2] = test system: estrogen-related receptor alpha (ERRalpha) with PGC-1alpha coactivator, human; assay: qHTS assay to identify small molecule antagonists of the estrogen related receptor signaling pathway with the pleiotropic PPARgamma coactivator (PGC) (AID 1224821; calls by dose curve;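 further: series mostly up to about 46 µM; lower luminescence signal means antagonism of PGC/ERR signalling; nearly all actives have a fitted effect of over 50% in size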)
Outline: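 Quantitative HTS for antagonism: PGC/ERR cells received compounds after 6 h attachment and were incubated 18 h at 37 C, with luminescence (One-Glo) as the endpoint.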

[3] = qHTS assay to identify small molecule antagonists of the estrogen related receptor signaling pathway with the pleiotropic PPARgamma coactivator (PGC) cell viability counter screen (AID 1224822; further: potency means the concentration at half of the fitted maximal effect;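 further: viability read after 17.5 h compound exposure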)
Outline: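 qHTS format, DMSO compound stocks pin-transferred onto PGC/ERR cells 6 h after plating; 17.5 h exposure at 37 C, then CellTiter-Fluor fluorescence.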

[4] = qHTS assay to identify small molecule antagonists of the estrogen related receptor (ERR) signaling pathway (AID 1224819; further: nearly all actives have a fitted effect of over 50% in size; further: potency means the concentration at half of the fitted maximal effect)
Outline: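 LOPAC library screened for antagonism as reduced One-Glo luminescence in ERR reporter cells (2,000/well). Compounds were added after 6 h pre-incubation and left 18 h at 37C; reading followed a 30 min room-temperature reagent step.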

[5] = qHTS assay to identify small molecule agonists of the estrogen related receptor signaling pathway with the pleiotropic PPARgamma coactivator (PGC) (AID 1224823)
Outline: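 Cell-based luciferase assay in the NTP-supplied PGC/ERR line, 2,000 cells/well; 18 h compound exposure at 37 C, luminescence after One-Glo.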

| SMILES | Potency [1] | Potency [2] | Potency [3] | Potency [4] | Potency [5] |
| --- | --- | --- | --- | --- | --- |
| CCNC(=O)[C@H]1O[C@@H](n2cnc3c(N)ncnc32)[C@H](O)C1O (stereo partly drawn) | inactive | inactive | inactive | – | – |
| O=[N+]([O-])c1cc(O)c(O)c([N+](=O)[O-])c1 | inactive | inactive | inactive | inactive | inactive |
| NNC(=O)c1ccc(O)cc1 | – | inactive | inactive | inactive | inactive |
| Clc1ccc(N2CC3CCC(C2)N3)nn1 | inactive | inactive | inactive | inactive | inactive |
| NC(CP(=O)(O)O)C(=O)O (stereo not drawn) | inactive | inactive | – | inactive | – |
| CC(N)Cc1c[nH]c2ccc(OCc3cccs3)cc12 (stereo not drawn) | inactive | inactive | – | inactive | inactive |
| C/C=C(/C)C(=O)O[C@H]1C(C)=C2[C@H]([C@@H]1OC(=O)CCCCCCC)[C@@](C)(OC(C)=O)C[C@H](OC(=O)CCC)[C@@]1(O)[C@H]2OC(=O)[C@@]1(C)O | inactive | – | 8.1 µM (active) | 0.246 µM (active) | inactive |
| Oc1ccc2c3c1O[C@H]1c4[nH]c5ccccc5c4C[C@@]4(O)C(C2)N(CC2CC2)CCC314 (stereo partly drawn) | inactive | inactive | inactive | inactive | inactive |
| CC1(C(=O)O)C2CCC(O2)C1(C)C(=O)O (stereo not drawn) | inactive | inactive | – | – | – |
| C[N+]1(C)CCOC(O)(c2ccc(-c3ccc(C4(O)C[N+](C)(C)CCO4)cc3)cc2)C1 (stereo not drawn) | – | inactive | inactive | inactive | – |
| NCCc1c[nH]c2ccccc12 | inactive | inactive | – | inactive | inactive |
| c1ccc2c(c1)[I+]c1ccccc1-2 | inactive | – | – | – | – |
| CNCCc1c[nH]c2ccc(O)cc12 | inactive | inactive | inactive | inactive | – |
| CC(N)c1cccc(Cl)c1Cl (stereo not drawn) | inactive | inactive | – | inactive | inactive |
| C[C@]12Cc3cn4c(nc3C=C1CCC1C2CC[C@@]2(C)[C@H]1CC[C@@]2(O)C#N)nc1ccccc14 (stereo partly drawn) | inactive | – | – | – | inactive |
